High-throughput results (PubChem)
Gli-Sufu block – blocks Gli-Sufu signaling in a luciferase reporter. inhibition, % at 5 µM. 0.74% of 340,000 active. Sufu-KO-LIGHT fibroblasts, Gli luciferase reporter luminescence. AID 588413;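 active = inhibition above about 55%, limit read from the data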;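 also: 0% = DMSO-treated cells and 100% = wells with medium but no cells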
NCOA2 inhibitor – human SRC2 (NCOA2) inhibition | HEK293 GAL4-SRC2 luciferase reporter, luminescence | Q15596 | inhibition, % at 9 µM | 0.17% of 370,000 active;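 active = inhibition above the mean inhibition of all tested compounds plus 3 SD, set per campaign, cut at about 52% in these data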;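 also: 0% = DMSO treated cells and 100% = cells given Gossypol at 36 µM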
NR2F2 inh – inhibitors of human COUP-TFII (NR2F2); P24468; HEK293T NGFI-A luciferase reporter, luminescence; inhibition, % at 8.6 µM; 0.7% of 370,000 active;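 active = inhibition above a per-plate cutoff, mean inhibition of test wells between control levels plus 3 SD, cut at about 38% in these data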;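 also: cells cotransfected with COUP-TFII expression vector driving the NGFI-A reporter; 0% = median of COUP-TF2 test wells and 100% = reporter-only cells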
NCOA1 inh – human NCOA1 inhibition; Q15788; 0.12% of 360,000 active; AID 588354; inhibition, % at 3.6 µM; HEK293 GAL4-SRC1 luciferase reporter, luminescence;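 active = inhibition above the campaign mean plus 3 SD, with each screening campaign given its own cutoff, cut at about 60% in these data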;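 also: 0% = DMSO treated cells and 100% = gossypol at 36 µM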
NCOA3 inh – inhibits human SRC3 coactivator | HEK293 GAL4-SRC3 luciferase reporter, luminescence | AID 588352 | inhibition, % at 3.6 µM | 0.17% of 360,000 active;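 active = inhibition above a per-campaign cutoff, the mean of all compounds plus 3 SD, cut at about 60% in these data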;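 also: 0% = DMSO-treated cells and 100% = gossypol-treated cells at 36 µM; higher means less SRC3-driven luciferase light from the GAL4 reporter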
LRH-1 inv ag – suppresses constitutive activity of human LRH-1. 0.13% of 360,000 active. inhibition, % at 3.6 µM. HEK293T StAR-luciferase reporter, LRH-1 transfected, 24 h;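 active = inhibition above the mean inhibition of all tested compounds plus 3 SD, cut at about 73% in these data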;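 also: 0% = DMSO wells and 100% = reporter-only cells lacking LRH-1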
Target sequence (O00482 whole entry, looked up): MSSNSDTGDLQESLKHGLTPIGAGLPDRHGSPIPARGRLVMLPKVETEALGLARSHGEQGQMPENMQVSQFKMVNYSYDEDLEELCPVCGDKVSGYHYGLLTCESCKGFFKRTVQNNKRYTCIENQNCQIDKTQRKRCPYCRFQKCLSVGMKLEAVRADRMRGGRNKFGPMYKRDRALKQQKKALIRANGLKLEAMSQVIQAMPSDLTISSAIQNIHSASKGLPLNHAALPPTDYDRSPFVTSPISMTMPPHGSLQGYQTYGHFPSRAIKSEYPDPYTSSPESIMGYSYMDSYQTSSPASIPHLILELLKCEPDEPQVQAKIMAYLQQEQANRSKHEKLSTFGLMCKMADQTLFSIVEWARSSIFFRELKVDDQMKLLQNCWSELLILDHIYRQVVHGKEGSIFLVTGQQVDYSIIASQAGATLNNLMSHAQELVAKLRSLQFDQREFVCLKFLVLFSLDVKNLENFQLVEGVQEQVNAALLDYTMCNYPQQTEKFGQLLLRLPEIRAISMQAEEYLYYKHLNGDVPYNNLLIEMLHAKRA
Gli antag conf – Gli-SUFU antagonism confirmation, single concentration | Sufu-KO-LIGHT cells, Gli luciferase reporter, luminescence | inhibition, % at 5 µM | shares compounds with Gli-Sufu block | 40% of 2,500 active;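 active = mean inhibition at 5 µM reaching about 45%, limit read from the data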;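 also: plate controls were DMSO-treated cells for no effect and wells lacking cells for full effect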
SufuKO cytotox – cytotoxic in Gli-SUFU antagonist counter-screen. shares compounds with Gli-Sufu block. Sufu-KO-LIGHT cells cytotoxicity, ATP luminescence. cytotoxicity, % at 5 µM. 32% of 2,500 active;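 active = mean cytotoxicity at 5 µM above about 25%, limit read from the data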;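 also: cells exposed to compound overnight for roughly 16 to 18 hours; plate controls were DMSO wells with cells for no effect and medium without cells for full effect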
Wnt3a counter – counter-screen for Gli-SUFU antagonists: Wnt3a reporter inhibition; Wnt-LIGHT cells, Wnt3a-driven luciferase reporter, luminescence; inhibition, % at 6.25 µM; AID 651995; 20% of 2,500 active; shares compounds with Gli-Sufu block;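 active = mean inhibition above about 25%, limit read from the data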
* marks the source's active call; other numbers are inactive results. Hits are enriched below; roughly 1.3% of the tested compounds scored in any of these assays.

Results for Cn1c(SCC(=O)N2CCCC2)nc2ccccc21 ?
Gli-Sufu block: -4; NCOA2 inhibitor: -7; NR2F2 inh: 0; NCOA1 inh: 2; NCOA3 inh: -3; LRH-1 inv ag: 8

Results for C[C@@H]1CNC(=O)c2c(C(=O)N3CCN(c4ccccc4)CC3)ncn21 ?
NCOA2 inhibitor: -4; NR2F2 inh: -9

Results for COc1ccc(-n2nc(C(=O)NCC(=O)NCCC3=CCCCC3)c3ccccc3c2=O)c(OC)c1 ?
Gli-Sufu block: 56*; NCOA2 inhibitor: -1; NR2F2 inh: 0; NCOA1 inh: -28; NCOA3 inh: 7; LRH-1 inv ag: 8; Gli antag conf: 20; SufuKO cytotox: 8; Wnt3a counter: -57

How did O=[N+]([O-])c1ccc(S(=O)(=O)N2CCN(c3ccc(N4CCOCC4)nn3)CC2)cc1 do in these assays?
Gli-Sufu block: 55; NCOA2 inhibitor: 9; NR2F2 inh: -5; NCOA1 inh: 3; NCOA3 inh: 3; LRH-1 inv ag: -8; Gli antag conf: 33; SufuKO cytotox: 19; Wnt3a counter: -21

How did CN(C)S(=O)(=O)c1cccc(C(=O)OCC(=O)Nc2sccc2C#N)c1 do in these assays?
Gli-Sufu block: 99*; NCOA1 inh: -6; NCOA3 inh: 17; LRH-1 inv ag: 9; Gli antag conf: 17; SufuKO cytotox: 5; Wnt3a counter: -65

Results for CN(C)c1nc(-c2ccccc2)nc(-c2ccc(Cl)cc2)c1C#N ?
Gli-Sufu block: -77; NCOA2 inhibitor: -11; NR2F2 inh: -8; NCOA1 inh: -9; NCOA3 inh: 8; LRH-1 inv ag: -5

Results for O=C(O)CCCNC(=O)CCCNC(=O)C(c1ccccc1)c1ccccc1 ?
Gli-Sufu block: 51; NCOA2 inhibitor: -16; NR2F2 inh: 13; NCOA1 inh: 5; NCOA3 inh: -6; LRH-1 inv ag: -25; Gli antag conf: 25; SufuKO cytotox: 8; Wnt3a counter: -9

What do the screens show for `CC1(C)Cc2c(cnn2-c2ccccc2)C(NC(=O)c2ccc[n+]([O-])c2)C1` (centres undefined)?
Gli-Sufu block: 51; NCOA2 inhibitor: 9; NR2F2 inh: 3; NCOA1 inh: -17; NCOA3 inh: 12; LRH-1 inv ag: -20; Gli antag conf: 21; SufuKO cytotox: 8; Wnt3a counter: 17

Results for O=C(N/N=C/c1cc(Br)ccc1O)C(=O)Nc1ccccc1OC(F)(F)C(F)F ?
Gli-Sufu block: 60*; NCOA2 inhibitor: 4; NR2F2 inh: 13; NCOA1 inh: 22; NCOA3 inh: 60; LRH-1 inv ag: -17; Gli antag conf: 73*; SufuKO cytotox: 32*; Wnt3a counter: 58*

Results for COc1ccccc1NC(=O)OCCCN1CCC2(CCC(C)CC2)C1=O (centres undefined) ?
NCOA2 inhibitor: 20; NR2F2 inh: 8

How did COc1ccc(F)cc1COc1nc(C)nc2ccccc12 do in these assays?
Gli-Sufu block: 61*; NCOA2 inhibitor: -8; NR2F2 inh: -4; NCOA1 inh: -39; NCOA3 inh: 2; LRH-1 inv ag: 9; Gli antag conf: 19; SufuKO cytotox: 9; Wnt3a counter: 11

How did C=C(C)CSc1nnc(-c2cc(-c3ccccc3)n[nH]2)n1N do in these assays?
NCOA2 inhibitor: -11; NR2F2 inh: -16

Results for O=C(c1ccncc1)N1CC[C@H]2[C@H](CCCN2Cc2ccccc2)C1 ?
NCOA2 inhibitor: -14; NR2F2 inh: 6

What do the screens show for `Nc1nc(N2CCN(Cc3ccccc3)CC2)n[nH]1`?
Gli-Sufu block: 24; NCOA2 inhibitor: 0; NR2F2 inh: 12; NCOA1 inh: -1; NCOA3 inh: -3; LRH-1 inv ag: 4

What do the screens show for `CCOc1ccc(-n2c(C)c(C(=O)OC)c3cc(O)ccc32)cc1`?
Gli-Sufu block: -28; NCOA2 inhibitor: 15; NR2F2 inh: 8; NCOA1 inh: -19; NCOA3 inh: 17; LRH-1 inv ag: -10
